Test results: PubChem BioAssay (EPA / NIEHS)
Active and inactive are the calls of the source. The calls were made as follows: active = hit-call score of the fitted dose curve at least 0.9, where 1 is the maximum; inactive = score below 0.9.

Read-out: Monokine induced gamma interferon (MIG), CXCL9 (gene 4283)
Test: BSK_SAg_MIG: BioMAP Diversity Plus: SAg Assay for Monokine induced gamma interferon (MIG) Biomarker Activity (AID 2283092)
Conditions: primary human HUVEC with PBMC; actives raise or lower the signal
Method in brief: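 ELISA readout of MIG/CXCL9; primary human umbilical vein endothelial cells co-cultured with peripheral blood mononuclear cells; 24 h post-dose; gain/loss fit vs DMSO baseline.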

SMILES	AC50	outcome
On1ccccc1=S	19.8 µM (active)	
Cn1c(=O)c2c(ncn2C)n(C)c1=O		inactive
CC(=O)c1ccc2c(c1)[C@H](NC(=O)c1ccc(F)cc1)[C@@H](O)C(C)(C)O2		inactive
COCCOCCOCCOC		inactive
O=c1[nH]c2ccc(S(=O)CCN3CCC(Cc4ccc(F)cc4)CC3)cc2o1 (stereo not drawn)		inactive
CCCN(C1CCN(C(=O)C2CCNCC2)CC1)[C@@H]1CCc2ccc(OC)cc2C1		inactive
C1=CCCC=CCCC=CCC1		inactive
CC(C)CC(C)(O)C#CC(C)(O)CC(C)C (stereo not drawn)		inactive
O=C1CCC(N2C(=O)c3ccccc3C2=O)C(=O)N1 (stereo not drawn)		inactive
CC/C(=C\C(=N/O)C(N)=O)C(C)[N+](=O)[O-] (stereo not drawn)		inactive
CC(O)CN(CCN(CC(C)O)CC(C)O)CC(C)O (stereo not drawn)		inactive
C[C@](N)(Cc1ccc(O)c(O)c1)C(=O)O		inactive
CCOC(=O)c1ccc(C2CCC(NC[C@H](O)COc3ccc(O)c(NS(C)(=O)=O)c3)CC2)cc1 (stereo partly drawn)		inactive
CC[C@H]1OC(=O)[C@H](C)[C@@H](O[C@H]2C[C@@](C)(OC)[C@@H](O)[C@H](C)O2)[C@H](C)[C@@H](O[C@@H]2O[C@H](C)C[C@H](N(C)C)[C@H]2O)[C@](C)(O)C[C@@H](C)C(=O)[C@H](C)[C@@H](O)[C@]1(C)O		inactive
CCn1nc(Cc2ccccc2)cc1C1CCN(C[C@H]2C[C@H](N(C)[C@@H](C(=O)O)C(C)C)C[C@@H]2c2cccc(F)c2)CC1		inactive
O=P(OC(CCl)CCl)(OC(CCl)CCl)OC(CCl)CCl		inactive
O=C(O)c1cc(N=Nc2ccc(S(=O)(=O)Nc3ccccn3)cc2)ccc1O		inactive
Oc1ccc2c(c1)-c1ccccc1C2		inactive
CCCCCCCCCCCCc1ccccc1		inactive
CCCC(=O)OCC		inactive
CC[C@H](C)C(=O)O[C@H]1C[C@@H](C)C=C2C=C[C@H](C)[C@H](CC[C@@H]3C[C@@H](O)CC(=O)O3)[C@H]21		inactive
NC(=O)NO		inactive
COCCOc1cc2cc(C(=O)NC3CCN(C(C)C)CC3)n(CC(=O)Nc3ccc(Cl)cn3)c2cn1		inactive
COc1ccc(-n2nc(C(F)F)cc2-c2ccc(S(C)=O)cc2)cc1 (stereo not drawn)		inactive
CC(C)(O)c1coc(S(=O)(=O)NC(=O)Nc2c3c(cc4c2CCC4)CCC3)c1		inactive
CCNc1ccccc1		inactive
CC(C)CCCCCCOC(=O)c1ccc(C(=O)OCCCCCCC(C)C)c(C(=O)OCCCCCCC(C)C)c1		inactive
CCCCC(CC)COC(=O)CCCCCCCCC(=O)OCC(CC)CCCC (stereo not drawn)		inactive
Cn1c(=O)cc(Oc2ccc(F)cc2F)c2cnc(NCC(C)(C)O)nc21		inactive

Read-out: not listed separately
Test: BSK_SAg_PBMCCytotoxicity: PBMC Cytotoxicity Assessment in the BioMAP Diversity Plus: SAg Assay (AID 2283093);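 also: PBMC viability measured as Alamar Blue reduction fluorescence at 546/580 nm; fitted both ways against DMSO so a hit may be loss or gain of signal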;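 as to AC50: PBMC superantigen activated with SEB plus TSST-1 one hour after compound addition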
Conditions: primary human HUVEC with PBMC
Method in brief: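 Human umbilical vein endothelial cells co-cultured with PBMC; PBMC (75,000/well) pre-treated with compound 1 h, then activated with SEB and TSST-1 (20 ng/mL final each) for 90 h. Alamar Blue added 6 h, fluorescence 546/580 nm; bidirectional fit versus DMSO.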

SMILES	AC50	outcome
On1ccccc1=S	18.2 µM (active)	
Cn1c(=O)c2c(ncn2C)n(C)c1=O		inactive
CC(=O)c1ccc2c(c1)[C@H](NC(=O)c1ccc(F)cc1)[C@@H](O)C(C)(C)O2		inactive
COCCOCCOCCOC		inactive
O=c1[nH]c2ccc(S(=O)CCN3CCC(Cc4ccc(F)cc4)CC3)cc2o1 (stereo not drawn)		inactive
CCCN(C1CCN(C(=O)C2CCNCC2)CC1)[C@@H]1CCc2ccc(OC)cc2C1		inactive
C1=CCCC=CCCC=CCC1		inactive
CC(C)CC(C)(O)C#CC(C)(O)CC(C)C (stereo not drawn)		inactive
O=C1CCC(N2C(=O)c3ccccc3C2=O)C(=O)N1 (stereo not drawn)		inactive
CC/C(=C\C(=N/O)C(N)=O)C(C)[N+](=O)[O-] (stereo not drawn)		inactive
CC(O)CN(CCN(CC(C)O)CC(C)O)CC(C)O (stereo not drawn)		inactive
C[C@](N)(Cc1ccc(O)c(O)c1)C(=O)O	10.8 µM (active)	
CCOC(=O)c1ccc(C2CCC(NC[C@H](O)COc3ccc(O)c(NS(C)(=O)=O)c3)CC2)cc1 (stereo partly drawn)	20.6 µM (active)	
CC[C@H]1OC(=O)[C@H](C)[C@@H](O[C@H]2C[C@@](C)(OC)[C@@H](O)[C@H](C)O2)[C@H](C)[C@@H](O[C@@H]2O[C@H](C)C[C@H](N(C)C)[C@H]2O)[C@](C)(O)C[C@@H](C)C(=O)[C@H](C)[C@@H](O)[C@]1(C)O		inactive
CCn1nc(Cc2ccccc2)cc1C1CCN(C[C@H]2C[C@H](N(C)[C@@H](C(=O)O)C(C)C)C[C@@H]2c2cccc(F)c2)CC1		inactive
O=P(OC(CCl)CCl)(OC(CCl)CCl)OC(CCl)CCl		inactive
O=C(O)c1cc(N=Nc2ccc(S(=O)(=O)Nc3ccccn3)cc2)ccc1O		inactive
Oc1ccc2c(c1)-c1ccccc1C2		inactive
CCCCCCCCCCCCc1ccccc1		inactive
CCCC(=O)OCC		inactive
CC[C@H](C)C(=O)O[C@H]1C[C@@H](C)C=C2C=C[C@H](C)[C@H](CC[C@@H]3C[C@@H](O)CC(=O)O3)[C@H]21	21.7 µM (active)	
NC(=O)NO		inactive
COCCOc1cc2cc(C(=O)NC3CCN(C(C)C)CC3)n(CC(=O)Nc3ccc(Cl)cn3)c2cn1		inactive
COc1ccc(-n2nc(C(F)F)cc2-c2ccc(S(C)=O)cc2)cc1 (stereo not drawn)		inactive
CC(C)(O)c1coc(S(=O)(=O)NC(=O)Nc2c3c(cc4c2CCC4)CCC3)c1		inactive
CCNc1ccccc1		inactive
CC(C)CCCCCCOC(=O)c1ccc(C(=O)OCCCCCCC(C)C)c(C(=O)OCCCCCCC(C)C)c1		inactive
CCCCC(CC)COC(=O)CCCCCCCCC(=O)OCC(CC)CCCC (stereo not drawn)		inactive
Cn1c(=O)cc(Oc2ccc(F)cc2F)c2cnc(NCC(C)(C)O)nc21		inactive
